Assay results taken from the supplement of paper PMC6555819.

Legend:
Assay in all cases: PBM binding z-score (relative to random genomic background probes); higher = stronger binding; sequences stand for … in GC…GCGATTGACAGCGTAGAATGAAGG
[1] = tested on: FXR:RXRa (NR concentration 270 nM, RXRa partner concentration 90 nM)
Procedure, shortened: (§1)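 Custom Agilent 4×180K protein-binding microarrays carried double-stranded probes, each with a 34-nt variable region. These regions held direct-repeat seeds, single-nucleotide variants, half-site ablations and random human genomic background sequences. Ligand-free nuclear receptor dimers were incubated on the arrays for 1 h, antibodies against each partner (one per run) detected binding, and scanned fluorescence was regression-normalized. Binding z-scores take the random background probes as reference.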

[2] = tested on: LXRa:RXRa (NR concentration 270 nM, RXRa partner concentration 90 nM)
Procedure, shortened: as §1

[3] = tested on: LXRa homodimer (NR concentration 270 nM)
Procedure, shortened: as §1

[4] = tested on: LXRb:RXRa (NR concentration 270 nM, RXRa partner concentration 90 nM)
Procedure, shortened: as §1

[5] = tested on: LXRb homodimer (NR concentration 270 nM)
Procedure, shortened: as §1

[6] = tested on: PPARa:RXRa (NR concentration 270 nM, RXRa partner concentration 90 nM)
Procedure, shortened: as §1

[7] = tested on: PPARg:RXRa (NR concentration 180 nM, RXRa partner concentration 90 nM)
Procedure, shortened: as §1

[8] = tested on: PPARg:RXRa 270nM:90nM, anti-RXR (NR concentration 270 nM, RXRa partner concentration 90 nM)
Procedure, shortened: as §1

[9] = tested on: PPARg:RXRa 30nM:10nM, anti-RXR (NR concentration 30 nM, RXRa partner concentration 10 nM)
Procedure, shortened: as §1

[10] = tested on: PPARg:RXRa 90nM:30nM, anti-RXR (NR concentration 90 nM, RXRa partner concentration 30 nM)
Procedure, shortened: as §1

Sequence | PBM binding z-score [1] | PBM binding z-score [2] | PBM binding z-score [3] | PBM binding z-score [4] | PBM binding z-score [5] | PBM binding z-score [6] | PBM binding z-score [7] | PBM binding z-score [8] | PBM binding z-score [9] | PBM binding z-score [10]
AGAATGAGGTTATTAAGATCAGGAAATTGCGGTC | 1.33 | 1.7 | 0.37 | 1.3 | -0.00704 | 2.59 | 1.63 | 1.8 | 0.356 | 1.47
CGTCCAAGCTCAGAGAGGTCAGTGAATGCCGAGT | 1.33 | 1.41 | 0.781 | 1.52 | -0.498 | 2.19 | -0.188 | 0.558 | -0.581 | -0.0568
ACTATTAGTTGACCTAGGGCAACCGATACGACGC | 1.76 | 2.47 | 2.09 | 2.31 | 1.09 | 2.52 | 1.71 | 1.48 | 0.386 | 0.958
GGAGCGAGGGCATTCGAGTTGATAGCATGGCGAT | 0.608 | 1.24 | -0.883 | -0.106 | -1.07 | 0.542 | 0.179 | -0.159 | -0.424 | -0.195
CCTACTGGGCAACGAAAGGTCATTGATTCAGTGA | 3.6 | 5.33 | 5.51 | 4.2 | 0.197 | 4.2 | 2.1 | 3.54 | 0.974 | 2.72
ATCTCTAGGTAAAGATAGTTCAGTGATTGCAAAT | 0.768 | 3.86 | 0.679 | 1.04 | 0.794 | 0.72 | 0.511 | 0.72 | 0.406 | 0.607
ACTAGCAGGCCGAGGGTCACTCAAGATTAGTCCG | 0.88 | 1.52 | -0.557 | 1.31 | -0.725 | 2.71 | 3.61 | 4.99 | 2.21 | 4.78
GCATATAGGTAATACAAGGTGAACGTCCGATTGT | 0.337 | 1.82 | 0.257 | 0.685 | -0.32 | 1.55 | 1.47 | 1.12 | 0.658 | 0.861
GGAACGAGGGCAAAGTTGATAGCTTCTGTCGACG | 1.24 | 0.709 | -0.752 | 0.608 | -0.484 | 3.85 | 6.78 | 6.83 | 5.74 | 7.17
AGTCAAAGTTCTGGACGAGGTAACGTAAAGCACG | -0.243 | -0.501 | -0.429 | -0.322 | -0.689 | 0.00286 | 0.557 | 0.0282 | -0.285 | 0.00624
GCAGACAGGTGAAACGCAGGTAACTCACGGTGGC | -0.0802 | 0.186 | -0.449 | -0.389 | -1.17 | 0.612 | 0.796 | -0.183 | -0.533 | -0.11
AGTAGTTGGTCAGCTGAGGTCACACACAATTCGG | 4.48 | 3.37 | 2.92 | 3.55 | 0.79 | 3.63 | 1.63 | 2.33 | 0.674 | 1.56
ATCGAAAGGTCGACGAGGTAAGTATACACCGTTT | 4.59 | 3.11 | -0.055 | 2.62 | 0.428 | 4.09 | 2.6 | 3 | 1 | 2.11
CCTAGCAGGGCAATCTGGGTCACTCAAGGCTTGA | 0.679 | 2.4 | -0.398 | 0.85 | -0.611 | 2.99 | 2.72 | 2.62 | 0.319 | 1.75
GCTAGTTGGTCAGTAACAGGTCACACACCGGTCG | 0.984 | 1.45 | 1.48 | 1.39 | -0.167 | 2.06 | 0.82 | 1.12 | -0.211 | 0.627
GGAACGAGGGCAGTCGAGTTGATAGCATGGCGAT | 0.203 | -0.214 | -0.72 | -0.752 | -1.02 | 0.405 | 0.453 | -0.213 | -0.485 | -0.457
TTACCAAGGTGAAAGGTCGTTAATGCACGCCTTG | 3.24 | 2.77 | 0.376 | 2.71 | -0.461 | 5.24 | 8.59 | 7.35 | 6.74 | 7.85
ATACCAAGGTGATCGTGAGGTCGTTGGTACTAAC | 1.53 | 1.48 | 0.698 | 0.769 | 0.221 | 1.51 | 0.281 | 0.597 | -0.201 | 0.338
ATCTCTAGGTAACAAGTTCTGTGAAAGAGAGGAC | 0.351 | 0.0214 | 0.142 | 0.0812 | 0.681 | 0.641 | 1.01 | 1.5 | 0.751 | 1.08
CCTCGGAGGACTGAAGGTCAGAGCTGTCCGCTTT | 0.88 | 1.89 | 0.285 | 0.745 | -0.722 | 1.46 | -0.679 | 0.572 | -0.9 | -0.111
CCAGACAGGTGAAAGATAACTCAGTCTGGTACGC | -0.034 | 0.0578 | -0.199 | -0.0465 | -0.465 | 0.902 | 1.27 | 1.47 | 0.306 | 1
GCTGCTAGCTCAACTGATGGTCAGCTAAAGCTCG | -0.673 | -0.959 | -0.842 | -1.01 | -1.05 | -1.23 | -0.747 | -1.13 | -1.24 | -1.15
TCTATTAGTTGAAGAGCAACCGACGAGTCCGTTT | 0.119 | 0.663 | -0.0692 | 0.436 | 0.0793 | 0.395 | -0.0464 | 1.45 | 3.13 | 2.28
CCAGACAGGTGAAAGGCAACTCAGTCTGGTACGC | -0.102 | 0.0112 | -0.327 | 0.0509 | -0.597 | 1.7 | 2.49 | 3.2 | 1.12 | 2.8
AATACAGCGTCATCGTAGGCCAGAGTACGCACAG | -0.326 | -0.432 | -0.689 | -0.757 | -0.269 | -0.355 | 0.716 | -0.141 | -0.189 | -0.519
